Hits are enriched below; roughly 5.4% of the tested compounds scored in any of these assays.
ALR inh – blocks human ALR sulfhydryl oxidase activity | P55789 | purified ALR, DTT oxidation, H2O2 HRP-luminol luminescence | inhibition, % (test concentration not listed) | hit rate 3.8% among 290,000;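 active = mean replicate inhibition above about 79%, with every replicate also reaching it, limit read from the data; inconclusive = only one of the two criteria met; inactive = mean below limit and not every replicate reaching it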
Target sequence (P55789 whole entry, looked up): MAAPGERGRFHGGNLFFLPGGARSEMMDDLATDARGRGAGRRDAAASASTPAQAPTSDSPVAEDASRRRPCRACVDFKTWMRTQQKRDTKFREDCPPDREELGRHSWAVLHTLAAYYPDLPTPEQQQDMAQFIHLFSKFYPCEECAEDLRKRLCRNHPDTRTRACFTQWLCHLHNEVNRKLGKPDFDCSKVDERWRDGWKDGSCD
PP5 primary – PP5 (human) phosphatase inhibition | P53041 | purified PP5c, OMFP substrate fluorescence | inhibition, % at 6.7 µM | hit rate 0.18% among 320,000 | AID 1987;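 active = inhibition above the campaign's mean inhibition across all tested compounds plus 3 SD, cut at about 9.5% in these data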;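 note: 0% = DMSO only and 100% = 100 µM cantharidin control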
CSC inhib – blocks cancer stem cells | cancer stem cell-like cells viability, luminescence | hit rate 1.1% among 300,000 | inhibition, % at 7.5 µM; in the data active = inhibition above about 75%; inconclusive = no clear call, values can overlap the other calls; tested in HMLE shEcad cells
PP1 counter – PP1-alpha (human) inhibition in PP5 counter-screen; P62136; purified PP1alpha, OMFP fluorescence; inhibition, % at 6.7 µM; hit rate 0.9% among 320,000; AID 2235;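 active = inhibition above the mean inhibition of all tested compounds plus 3 SD, computed separately for each screening campaign, cut at about 15% in these data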
Target sequence (P62136 whole entry, looked up): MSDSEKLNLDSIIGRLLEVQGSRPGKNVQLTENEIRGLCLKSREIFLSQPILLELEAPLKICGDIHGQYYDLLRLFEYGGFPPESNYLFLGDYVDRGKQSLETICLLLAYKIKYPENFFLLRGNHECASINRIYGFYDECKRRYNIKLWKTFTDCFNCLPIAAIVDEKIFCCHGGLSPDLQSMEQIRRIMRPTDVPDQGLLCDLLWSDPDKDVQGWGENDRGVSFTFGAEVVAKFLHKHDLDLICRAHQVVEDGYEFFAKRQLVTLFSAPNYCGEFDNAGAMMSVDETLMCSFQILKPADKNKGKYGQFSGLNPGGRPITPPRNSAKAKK
Calb FLC – C. albicans growth modulation with fluconazole; C. albicans CaCi-2 (fluconazole-resistant clinical isolate) + fluconazole, Alamar Blue growth, 48 h; growth inhibition, % (concentration not given with the values); hit rate 0.57% among 300,000; AID 1979;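 active = growth inhibition above about 58% in most replicates, limit read from the data, passing the limit was not always enough; inconclusive = exactly half the replicates above a set limit; inactive = most replicates below a set limit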;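 note: all wells also contain fluconazole at 8 µg/ml as a sub-toxic cotreatment; 0% = median of DMSO wells and 100% = median of geldanamycin control wells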
The depositor's hits bear a star; ? = inconclusive; · = not tested or not shown.

SMILES	ALR inh	PP5 primary	CSC inhib	PP1 counter	Calb FLC
CCOc1ccccc1/C=N\Nc1cnn(Cc2ccccc2)c(=O)c1Cl	-1.8	5.3	-2.9	15.6*	-2.8
CCCCN(CC)S(=O)(=O)c1ccc(C(=O)N(CCCN(C)C)c2nc3cc(C)cc(C)c3s2)cc1	-27.0	2.5	98.7*	4.4	-5.8
CCCNC(=O)COc1ncnc2sccc12	-8.1	1.7	-21.2	0.8	-22.9
CN=C1S/C(=C\c2ccc(O)c(Br)c2)C(=O)N1C	96.3*	-1.4	35.3	0.2	2.3
Cc1ccc([N+](=O)[O-])cc1N(CC(=O)Nc1ccc(S(=O)(=O)Nc2cccc(C(F)(F)F)c2)cc1)S(C)(=O)=O	·	7.5	100.2*	3.5	1.1
CN1CC(=O)N(CC(=O)NCCc2ccc(F)cc2)c2ccccc2C1=O	-11.2	-1.9	-12.5	0.0	·
Cc1ccc(O)c(Sc2cc(C)ccc2O)c1	98.7*	4.2	22.0	6.8	-30.5
COC(=O)CSc1nc2ccc(NC(C)=O)cc2s1	-5.2	-0.3	-2.0	-1.9	-0.8
CCOC(=O)CSc1nc2ccc(N)cc2s1	99.2*	1.3	-7.5	3.9	-14.6
COc1ccc(/C=N\Nc2ccc([N+](=O)[O-])cc2)c(C(=O)O)c1OC	98.3*	3.5	-15.6	0.5	-11.1
c1ccc2c(c1)[nH]c1c(NCC3CCCO3)ncnc12 (centres undefined)	82.0*	-0.9	-7.7	-1.2	4.9
CN1C(=O)S/C(=C/c2cccnc2)C1=O	-1.4	1.2	5.2	0.8	-8.0
O=C(CNc1cccc2ccccc12)N/N=C/c1cccc(Oc2ccccc2)c1	-14.9	5.7	-30.7	6.7	16.6
COc1ccc(-c2csc(NC(=O)CSCC(=O)Nc3cc(C)on3)n2)cc1OC	99.2*	-1.6	-3.3	-0.2	9.5
N=c1c2c(-c3ccccc3)c(-c3ccccc3)oc2ncn1CCCN1CCOCC1	-7.9	0.5	6.9	-0.9	21.8
O=C(/C=C/c1c(F)cccc1Cl)Nc1cccnc1	-24.0	0.6	·	2.5	21.9
COCCn1c(CCc2ccccc2)n[nH]c1=S	85.2*	-0.2	-0.7	-4.5	9.6
O=C(CNCC1CCCO1)Nc1ccc([N+](=O)[O-])cc1C(=O)Nc1ccccc1F (centres undefined)	·	-0.2	-3.3	-5.8	11.1
CCn1c(NC(=O)c2ccccc2F)c(-c2cccs2)c(=O)c2ccccc21	-3.6	1.1	-9.9	-4.0	-0.3
O=C(Nc1ccccc1C(=O)Nc1nnc(C(F)(F)F)s1)c1ccccc1	-2.7	2.2	195.0*	4.9	-12.9
C=CCn1c(-c2cccc([N+](=O)[O-])c2)n[nH]c1=S	96.2*	1.8	-2.0	1.4	9.4
CC1(C)CC(=O)C=C(Nc2ccc([N+](=O)[O-])cc2)C1	-6.3	-3.1	-11.4	-2.1	77.6*
Cc1cc(NC(=O)CO/N=C/c2ccc3c(c2)OCO3)ccc1Br	-4.8	1.1	-1.7	3.2	-10.5
COc1ccc(-c2nn3c(-c4ccco4)nnc3s2)cc1OC	-1.0	-0.1	14.9	2.4	6.5
CCOC(=O)C1CCN(C(=S)Nc2ccccc2)CC1	-3.3	0.6	-13.3	-3.6	-3.6
SMILES	ALR inh	PP5 primary	CSC inhib	PP1 counter	Calb FLC
c1ccc(-c2sc3ccccc3c2-c2ccc(OCCN3CCCC3)cc2)cc1	-8.3	·	106.7*	·	·
N#Cc1c2n(c3c(=O)n(Cc4ccccc4)cnc13)CCCC2	83.9*	0.2	-3.5	-0.4	11.8
COc1cc(/C=C2/CCC/C(=C\c3cc(O)c(OC)c(Cl)c3)C2=O)cc(Cl)c1O	16.2	4.5	118.7*	2.1	8.5
CC(Oc1ccccc1)C(=O)N1CCN=C1SCc1ccccc1 (centres undefined)	1.2	-0.7	5.4	2.2	-5.4
COCCn1c(SCc2ccccc2)nc2c1c(=O)[nH]c(=O)n2C	-1.7	2.2	-5.1	-5.3	-7.5
N#CC1=C(N)Oc2c(ccc3cccnc23)C1c1ccccc1 (centres undefined)	-2.7	0.1	38.6	1.4	4.4
CCCN1CNC(=S)N(c2ccccc2C)C1	-14.5	0.3	-8.6	-1.2	-4.6
S=c1[nH]nc(Cc2cccc3ccccc23)n1-c1ccccc1	89.6*	-2.5	·	-3.1	1.7
c1ccc(Nc2nc(NCC3CCCO3)c3ccccc3n2)cc1 (centres undefined)	-1.5	2.1	9.6	-0.5	?
Cc1cccc(-n2cc(-c3ccccc3)c3c(N4CCOCC4)ncnc32)c1	·	3.2	104.9*	-1.6	-6.2
COc1cc(OC)cc(C(=O)Nc2ccc(S(=O)(=O)Nc3cc(C)nc(C)n3)cc2)c1	85.2*	0.8	-12.8	2.1	-3.2
C=C(C)C1Cc2c(C)nn(-c3ccccn3)c2C1 (centres undefined)	·	3.3	-4.3	-3.8	14.5
COc1ccc(NCC(O)Cn2cnc3c2c(=O)n(C)c(=O)n3C)cc1 (centres undefined)	98.4*	-2.9	-12.5	-0.4	1.3
CCc1ccc(/C=N/NC(=O)Cc2cccn2C)cc1	96.1*	1.3	-10.4	-8.1	-1.3
CC(C)(C)c1ccc(C(=O)Nc2nnc(C3=COCCO3)o2)cc1	19.6	3.1	41.3	8.8	·
O=S(=O)(c1cccc(-c2csc(-c3ccccc3)n2)c1)N1CCOCC1	98.2*	3.3	9.9	-0.6	1.6
COc1ccc(OC)c(C(=O)CN2CCN(S(=O)(=O)c3ccc(Br)cc3)CC2)c1	-17.7	0.1	-3.5	-2.4	7.3
O=C(c1cc(-c2ccc(Cl)cc2)on1)N1CCN(c2ccc(F)cc2)CC1	-3.9	1.6	-0.1	10.9	-2.1
COc1cc(/C=C2\CC/C(=C\c3cc(OC)c(OC)c(OC)c3)C2=O)cc(OC)c1OC	-4.3	4.0	4.2	-0.6	12.4
C=CCOc1ccc(/C=C/C(=O)OCC(=O)N2CCCc3ccccc32)cc1	-5.0	1.9	-11.1	0.7	1.5
Cc1ccc(/C=N/NC(=O)c2nnn(-c3nonc3N)c2CNc2ccccc2)cc1	0.0	1.0	-4.8	-0.6	-2.7
CC(C)n1cnc2c(oc3ccccc32)c1=O	-1.3	·	-7.1	·	-4.0
O=C1CC(NNc2ccccc2)C(=O)N1c1ccccc1 (centres undefined)	99.7*	-0.8	13.2	0.3	?
COc1ccc(C(=O)Nc2ccc3c(c2)C(=O)c2ccccc2C3=O)cc1OC	-3.3	0.3	-6.8	0.6	5.1
O=C(N/N=C/c1ccccc1O)c1ccncc1	-1.8	-0.4	1.7	-4.1	-19.5
COc1ccc(C(=O)Oc2ccc(=O)n(-c3ccccc3)n2)cc1	97.5*	7.8	-9.3	3.6	-7.1
O=C(COc1ccc(Cl)cc1Cl)NNC(=S)NCc1ccco1	83.2*	3.2	-0.1	-1.4	25.5
O=C(CSCc1nc2ccccc2[nH]1)Nc1ccc2ccccc2c1	98.7*	1.8	-5.0	6.8	-0.9
O=C(CSc1nncn1-c1ccccc1)NCc1cccs1	-11.2	0.6	-8.8	0.3	-6.0
COC(=O)c1ccc(O)c(Sc2cc(C(=O)OC)ccc2O)c1	87.6*	0.2	33.2	-3.2	8.6

Assay outcomes as filed in PubChem BioAssay.
